Experimental data reported in PubChem BioAssay (NCATS).
Values joined by “and” are separate entries in the source; they are usually repeats but may differ in a detail not shown here. Equal entries are not always repeated. Inconclusive results are not listed. A number with no mark means an inactive call. Active and inactive are the calls of the source. The call rests on the fitted dose curve; in most records, active means well fitted inhibition curve with a large enough effect; inconclusive means small, poorly fitted or top-dose-only effect; inactive means no such curve, though single readings can be large or run the other way.

Assay: Primary qHTS for inhibitors of nuclear receptor binding SET domain protein 2 (NSD2) in an RCH-ACV wild type WT cells (2C) (AID 1645877); further: nearly all actives have a fitted effect of over 70% in size
Settings: RCH-ACV (leukaemia line) NSD2 WT (2C) viability, CellTiter-Glo, 72 h; series mostly up to 44.9 µM; activity change, negative = cell killing: at the top concentration
On the % scale 0 is the no-effect control and ±100 the full control effect; potency means the concentration at half of the fitted maximal effect.

Structure (SMILES)	activity change, negative = cell killing	Potency	outcome
Cc1c(C2=CCN(C(=O)N(C)C(C)C)CC2)nnn1-c1cccnc1F	-18%		
C/C=C(\C)C(=O)O[C@H]1C=C(CO)C(=O)[C@H](OC(C)=O)[C@H]1C(C)C		2.84 µM (active)	
CC(C)Oc1ccc(-c2cnc3c(-c4ccnc5ccccc45)cnn3c2)cc1			inactive
Cn1ccc(NC(=O)c2cc(Oc3ccc(C(=O)N4CCC4)c(F)c3)c3c(c2)OC(C)(C)C3)n1	-30.8%		
CC1CCCC(O)CC(=O)c2c(O)cc(O)cc2CC(=O)O1 (centres undefined)		5.05 µM (active)	
C/C1=C\[C@@H](C)C[C@@H](C)[C@@H](Cc2cnco2)OC(=O)/C(C)=C/[C@@H](C)C[C@@H](C)[C@@H](Cc2cnco2)OC1=O		3.17 µM (active)	
Cc1nc2ccc(-n3ncc(C(=O)c4cc5ccccc5[nH]4)c3N)cc2[nH]1		7.28 µM (active) and 4.17 µM (active)	
O=c1cc(NCCCN[C@@H]2CCOc3c(Br)cc(Br)cc32)[nH]c2ccsc12		20.5 µM (active)	
O=C(Nc1ccnc(NC(=O)C2CC2)c1)c1c(Cl)cccc1Cl		2.95 µM (active)	
COc1ccc2c(c1O[C@H]1CCNC1)CCC2	-15.6%		
C/C(=C/CO)CCC1C(C)CCC2C(C)(C)CCCC12C (centres undefined)	-14.3%		
Cc1cc(F)c(C(=O)Nc2cccc(-c3nncn3C(C)C)n2)cc1-n1cnc(C2CC2)c1		9.34 µM (active)	
c1ccc(-c2ccc(CNc3nc(-c4ccccn4)nnc3-c3ccccc3)cc2)cc1		2.95 µM (active)	
C=C[C@]1(C)C[C@H](O)[C@H]2C(=C)C(=O)O[C@@H]2[C@H]1C(=C)CO		14.5 µM (active)	
O=C(Nc1cccc(C(F)(F)F)c1)Nc1ccc(Br)cc1-c1nn[nH]n1	-23.4%		
CC(=O)OC1CC(C)C2(CCC3(CC(=O)OC3O)O2)C2(C)CCCC(C)(C)C12 (centres undefined)	-14.7% [at 17.3 µM]		
CCC/C=C\C=C/CCc1cc(O)c([C@@H]2O[C@H](CO)[C@@H](O)[C@H](O)[C@H]2O)c(O)c1C(=O)OC	-14.8% [at 17.3 µM]		
CC(=O)Nc1nc(C)c(-c2nc(N3CCCC(O)C3)no2)s1 (centres undefined)		1.15 µM (active)	
Nc1nc2c(ncn2C2OC3COP(=O)(O)OC3C2O)c(=O)[nH]1 (centres undefined)	-31.5%		
CC(=O)C=C=C1C(C)(C)CC(O)CC1(C)O[C@@H]1O[C@H](CO[C@H]2OC[C@](O)(CO)[C@H]2O)[C@@H](O)[C@H](O)[C@H]1O (some centres undefined)	-7.35% [at 17.3 µM]		

Structure (SMILES)	activity change, negative = cell killing	Potency	outcome
C=C1CC[C@@H]2[C@](C)(CO)[C@H](O)CC[C@@]2(C)[C@@H]1C/C=C1/C(=O)OCC1O (some centres undefined)		7.28 µM (active)	
C=CCNC1=C2C[C@@H](C)C[C@H](OC)[C@H](O)[C@@H](C)/C=C(\C)[C@H](OC(N)=O)[C@@H](OC)/C=C\C=C(/C)C(=O)NC(=CC1=O)C2=O		2.63 µM (active)	
CC(=O)O[C@H]1CC(C)(C)CC2[C@]13CO[C@@]21CCC2[C@@]4(C)CC[C@H](O[C@@H]5OC[C@H](O[C@@H]6O[C@H](CO)[C@@H](O)[C@H](O)[C@H]6O[C@@H]6OC[C@@H](O)[C@H](O)[C@H]6O)[C@H](O)[C@H]5O[C@@H]5O[C@H](CO)[C@@H](O)[C@H](O)[C@H]5O)[C@@](C)(CO)C4CC[C@@]2(C)[C@]1(C)C[C@H]3O (some centres undefined)		3.88 µM (active)	
CS(=O)(=O)Nc1cc2occ(NC=O)c(=O)c2cc1Oc1ccccc1	-12.6%		
CC1CCCC[C@H]2C(=O)C=C[C@H](O)[C@@H]2CC(=O)O1 (some centres undefined)		2.05 µM (active)	
COc1cc(CCO)ccc1O[C@@H]1O[C@H](CO)[C@@H](O)[C@H](O)[C@H]1O	-18.7%		
Cn1cc(-c2cnn3c(N)c(Br)c([C@@H]4CCCNC4)nc23)cn1		1.15 µM (active) and 4.17 µM (active)	
COc1cc(F)c(F)c(Nc2ccc(I)cc2F)c1NS(=O)(=O)C1(CC(O)CO)CC1 (centres undefined)		25.8 µM (active)	
NC(=O)c1cnc(N[C@@H]2CCCC[C@H]2N)nc1Nc1cccc(-n2nccn2)c1		0.459 µM (active)	
C=C1C(=O)O[C@H]2/C=C(/C)[C@@H](OC(C)=O)C/C=C(\C)C[C@@H](OC(=O)/C(=C/C)COC(=O)/C(=C/C)CO)[C@@H]12		1.12 µM (active)	
COc1cc(C(C)=O)c(OC)c2c1OC(C)(C)C=C2	-3.87%		
CCC(CC)(NC(=O)C(C)C)C(=O)N[C@@H](CCCN=C(N)N)C(=O)NC1(C(=O)NC(c2ccc(F)cc2)c2ccc(F)cc2)CCCC1	4.02%		
COC(=O)C1=CO[C@@H](O[C@@H]2O[C@H](CO)[C@@H](O)[C@H](O)[C@H]2O)[C@H]2[C@@H]1C=C[C@]21C=C([C@H](C)OC(=O)/C=C/c2ccc(O)cc2)C(=O)O1		0.483 µM (active)	
CC(C)(C)C1CCN(C(=O)n2ncc(C(O)(c3ccccc3)c3ccccc3)n2)CC1		11.5 µM (active)	
C=C(C)C(=O)O[C@H]1/C(C=O)=C\CC/C(CO)=C/[C@H]2OC(=O)C(=C)[C@@H]2[C@@H]1OC		2.53 µM (active)	
CC1=CC2/C=C(\C)CCC(O)C(=O)C(O)CC(=O)C23C(=O)NC(CC(C)C)C3C1C (centres undefined)		6.32 µM (active)	
C=C1C(=O)O[C@@H]2C[C@H](C)C3=CC(=O)[C@H](O)[C@@]3(C)C[C@H]12		18.3 µM (active)	
c1cc(-c2cnn3cc(-c4ccc(N5CCNCC5)cc4)cnc23)c2cccnc2c1		4.17 µM (active)	
O=c1ccc2ccc(OCCCCN3CCN(c4cccc5sccc45)CC3)cc2[nH]1		16.3 µM (active)	
